Drawing on PubChem BioAssay (NCI), this text covers growth for 8 molecules.

About 83,000 compounds went through this panel and 20% of them were active in at least one assay; those are over-represented in the sample as a whole.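 The endpoint reported here, percent growth, reads 100 for growth as untreated, 0 for no net growth and -100 for all cells dead.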 A number with no mark means an inactive call. Activity calls are given as the source filed them. How the source made its calls: active means growth percent below 10; inactive means the rest.

Holding throughout (test): NCI-60 one-dose screen, 48 h (100 = growth as untreated, 0 = no growth, -100 = all killed)
For one assay, the system named is RPMI-8226 leukemia. The settings on record: 10 µM unless noted.
The next assay concerns OVCAR-8 ovarian. Conditions: 10 µM unless noted.
A further assay deals with OVCAR-5 ovarian. Conditions: 10 µM unless noted.
In another assay the test system is OVCAR-4 ovarian. The settings on record: 10 µM unless noted.
A further assay concerns IGROV1 ovarian. Conditions: 10 µM unless noted.
A further assay relates to OVCAR-3 ovarian. Conditions: 10 µM unless noted.
The next assay deals with HS 578T breast. Conditions: 10 µM unless noted.
In another assay the test system is NCI/ADR-RES ovarian. Conditions: 10 µM unless noted.
The subject of another assay is T-47D breast. Conditions: 10 µM unless noted.
The subject of another assay is MDA-MB-435 melanoma. Conditions: 10 µM unless noted.
For a further assay, the system named is SW-620 colon. The settings on record: 10 µM unless noted.
Another assay deals with MCF7 breast. Conditions: 10 µM.
For another assay, the system named is HCT-116 colon. The settings on record: 10 µM unless noted.
A further assay has as its system HCC-2998 colon. Conditions: 10 µM unless noted.
Another assay deals with KM12 colon. The settings on record: 10 µM unless noted.
Another assay deals with BT-549 breast. The settings on record: 10 µM unless noted.

Turning to `Cn1cc(-c2ccc3ncc(-c4ccc(CC(=O)Nc5cc(C(C)(C)C)no5)cc4)nc3c2)cn1`, the growth in the assay with RPMI-8226 leukemia was 32.3%; with OVCAR-8 ovarian, 37%; in the assay with OVCAR-5 ovarian, 74.6%; with OVCAR-4 ovarian it was 31.9%; in the assay on IGROV1 ovarian, 19.3%; with OVCAR-3 ovarian, 49.3%. The growth with HS 578T breast was 25.9%; with NCI/ADR-RES ovarian it was 43.7%; in the assay with T-47D breast, 25.5%; in the assay on MDA-MB-435 melanoma it was 28.8%; in the assay with SW-620 colon, 48.3%; in the assay on MCF7 breast, 30.2%. In addition, the growth in the assay on HCT-116 colon was 24.4%; in the assay with HCC-2998 colon it was 60.2%; in the assay on KM12 colon, 6.86% (active).
Regarding `O=C(N/N=C/c1ccccc1O)C(=O)Nc1ccc(F)cc1`, the growth is 52.2% in the assay with RPMI-8226 leukemia; 38.7% in the assay with OVCAR-8 ovarian; 64.8% in the assay on OVCAR-5 ovarian; 27.2% in the assay on OVCAR-4 ovarian; 53% with IGROV1 ovarian; 27.7% with OVCAR-3 ovarian. Besides, the growth in the assay with HS 578T breast was 74.6%; in the assay with NCI/ADR-RES ovarian it was 18.1%; in the assay on T-47D breast, 52.6%; in the assay with BT-549 breast it was 59.3%; in the assay with MDA-MB-435 melanoma, 59.3%; in the assay with SW-620 colon, 44.5%. Also, the growth is 20.9% in the assay on MCF7 breast, 37.6% in the assay with HCT-116 colon, 38.8% with HCC-2998 colon and 42.3% in the assay on KM12 colon.
Take `O=C(COc1cc(O)c2c(=O)cc(-c3ccccc3)oc2c1)Nc1ccccc1C(F)(F)F`: the growth in the assay with RPMI-8226 leukemia was 54.8%; in the assay with OVCAR-8 ovarian, 29%; with OVCAR-5 ovarian, 62.9%; in the assay with OVCAR-4 ovarian, -50.1% (active); in the assay on IGROV1 ovarian it was 40.3%; in the assay with OVCAR-3 ovarian, -2.06% (active). The growth was 15.5% in the assay on HS 578T breast; 51.2% in the assay with NCI/ADR-RES ovarian; 14.3% with T-47D breast; 78% in the assay on MDA-MB-435 melanoma; 21.8% in the assay with SW-620 colon; 49.8% with MCF7 breast. Also, the growth in the assay with HCT-116 colon was 5.84% (active); in the assay on HCC-2998 colon, 90%; in the assay on KM12 colon, 68.5%.
In the case of `CCCCN1CCN(c2ccc3nc(-c4ccc5nc(-c6ccc(OC)c(OC)c6)[nH]c5c4)[nH]c3c2)CC1`, the growth is -19% (active) in the assay on RPMI-8226 leukemia; 3.24% (active) with OVCAR-8 ovarian; 13.7% with OVCAR-5 ovarian; -46.1% (active) in the assay on OVCAR-4 ovarian; -13.2% (active) with IGROV1 ovarian; -46.8% (active) in the assay on OVCAR-3 ovarian. For the same molecule, the growth is -18.7% (active) in the assay with HS 578T breast; 91% in the assay on NCI/ADR-RES ovarian; 17.6% with T-47D breast; -59% (active) in the assay with BT-549 breast; -64.5% (active) with MDA-MB-435 melanoma; -50.8% (active) in the assay with SW-620 colon. In addition, the growth was -67.2% (active) in the assay with MCF7 breast, -80.2% (active) in the assay on HCT-116 colon, -70.2% (active) in the assay on HCC-2998 colon and -53.5% (active) in the assay on KM12 colon.
Turning to `COc1cc(/C=C2\CN(S(=O)(=O)c3ccccc3)C/C(=C\c3cc(CN4CCCC4)c(O)c(OC)c3)C2=O)cc(CN2CCCC2)c1O`, the growth is -13.3% (active) in the assay on RPMI-8226 leukemia; 19.2% in the assay with OVCAR-8 ovarian; -9.14% (active) in the assay with OVCAR-5 ovarian; 34.8% in the assay on OVCAR-4 ovarian; -27.6% (active) in the assay on IGROV1 ovarian; 11.1% with OVCAR-3 ovarian. Also, the growth in the assay with HS 578T breast is 33.6%; with NCI/ADR-RES ovarian it was 92.7%; with T-47D breast it was 32.3%; in the assay on BT-549 breast, 33.5%; with MDA-MB-435 melanoma it was -37.1% (active); in the assay with SW-620 colon, 4.93% (active). Also, the growth is 5.38% (active) in the assay on MCF7 breast, -81.1% (active) in the assay with HCT-116 colon, -87.9% (active) in the assay with HCC-2998 colon and -56.3% (active) in the assay on KM12 colon.
Turning to `O=C(c1nc2ccccc2[nH]1)C1C(c2ccc([N+](=O)[O-])cc2)C2CC3CCCCC3N2[C@@]12C(=O)Nc1cc(Cl)ccc12` (stereo not given in full), the growth in the assay on RPMI-8226 leukemia was 6.29% (active); in the assay with OVCAR-8 ovarian it was 35%; with OVCAR-5 ovarian it was 46.3%; with OVCAR-4 ovarian, 20.6%; with IGROV1 ovarian, 24.9%; with OVCAR-3 ovarian, 29.6%. Further, the growth was 54.6% with HS 578T breast; 29.2% in the assay on NCI/ADR-RES ovarian; 28.8% in the assay on T-47D breast; 46.9% in the assay with BT-549 breast; 23% in the assay with MDA-MB-435 melanoma; 31.6% with SW-620 colon. Further, the figures for the growth with MCF7 breast, in the assay with HCT-116 colon and with KM12 colon were 7.25% (active), 17.9% and 29.1%, respectively.
In the case of `COc1cc(/C(C#N)=C/c2nc3c(N4CCOCC4)nc(Cl)nc3n2C)cc(OC)c1OC`, the growth was 7.11% (active) in the assay with RPMI-8226 leukemia; 21.8% in the assay on OVCAR-8 ovarian; 34.6% with OVCAR-5 ovarian; 21.9% in the assay on OVCAR-4 ovarian; 8.43% (active) in the assay on IGROV1 ovarian; 0.593% (active) in the assay on OVCAR-3 ovarian. In addition, the growth with HS 578T breast was 0.385% (active); with NCI/ADR-RES ovarian, 8.53% (active); in the assay with T-47D breast it was 33.9%; with BT-549 breast it was 20.7%; with MDA-MB-435 melanoma, -48.5% (active); in the assay on SW-620 colon it was 19.8%. Besides, the growth in the assay on MCF7 breast is 6.74% (active); in the assay with HCT-116 colon, 4.75% (active); in the assay on HCC-2998 colon it was 7.16% (active); in the assay with KM12 colon, 1.09% (active).
Take `CCCCC1CCc2cccc3c(SCC(=O)N(C)c4ccc(Cl)cc4)cc[n+]1c23` (stereo not given): the growth in the assay on RPMI-8226 leukemia is 110%; with OVCAR-8 ovarian, 113%; in the assay with OVCAR-5 ovarian, 116%; in the assay on OVCAR-4 ovarian, 107%; in the assay with IGROV1 ovarian, 121%; in the assay on OVCAR-3 ovarian, 108%. The growth in the assay on HS 578T breast was 116%; in the assay on NCI/ADR-RES ovarian, 110%; in the assay on T-47D breast, 104%; in the assay on BT-549 breast, 115%; in the assay with MDA-MB-435 melanoma it was 103%; in the assay with SW-620 colon, 106%. The growth was 99.1% with MCF7 breast, 102% with HCT-116 colon, 114% in the assay on HCC-2998 colon and 108% with KM12 colon.
